PubChem BioAssay (NCATS)
Where “and” joins values, the source holds several entries; their conditions need not be identical. Equal values may be shown once. Inconclusive results are not listed. Entries that show only a call come without a potency. Calls of active or inactive are those of the source. Unless noted, the call rests on the fitted dose curve.

Experiments:
[1] = molecular target: Thyroid hormone receptor beta (Homo sapiens) (UniProt P10828); assay: qHTS assay for small molecule agonists of thyroid hormone receptor beta signaling (AID 588545); conditions: TR-UAS-bla GripTite HEK 293, beta-lactamase ratio, agonist mode, 18 h, percent of T3 response, DMSO as zero; series mostly up to 76.7 µM
Sequence of Thyroid hormone receptor beta (Homo sapiens) (P10828 whole entry, looked up): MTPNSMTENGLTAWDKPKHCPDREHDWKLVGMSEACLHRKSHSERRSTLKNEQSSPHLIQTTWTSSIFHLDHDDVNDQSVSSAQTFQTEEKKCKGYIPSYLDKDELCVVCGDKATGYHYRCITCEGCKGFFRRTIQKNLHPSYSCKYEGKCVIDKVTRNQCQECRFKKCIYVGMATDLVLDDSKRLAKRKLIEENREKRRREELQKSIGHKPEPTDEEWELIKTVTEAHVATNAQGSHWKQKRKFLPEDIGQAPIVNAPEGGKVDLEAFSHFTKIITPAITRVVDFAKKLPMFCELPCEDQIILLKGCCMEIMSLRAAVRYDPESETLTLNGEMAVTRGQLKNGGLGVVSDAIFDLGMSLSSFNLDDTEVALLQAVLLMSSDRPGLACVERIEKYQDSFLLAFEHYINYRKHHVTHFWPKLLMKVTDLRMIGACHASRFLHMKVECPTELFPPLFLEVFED
Outline: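 Compounds were tested as agonists in TR-UAS-bla-GripTite HEK 293 cells. After 18 hrs at 37 C, CCF4 substrate was added and fluorescence read after 2 hrs at room temperature.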

[2] = qHTS assay for small molecule antagonists of retinoid X receptor alpha signaling (AID 588546; active means well fitted inhibition curve with a large enough effect in the signal ratio, with a control signal flat, not every such curve was filed as active; the % refers to the signal ratio;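 further: cells stimulated with 9-cis-retinoic acid as agonist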); conditions: HEK293T RXRa-UAS-bla, beta-lactamase ratio, antagonist mode; measured here: W530 green channel, cytotoxicity proxy
Outline: (§1)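 Beta-lactamase reporter inhibition, read as CCF4 fluorescence ratio (ex 405, em 460/530 nm) after 2 h at RT. HEK293T UAS-bla cells, 2500/well, were stimulated with 9-cis-RA at 500 or 100 nM final alongside test compound for 18 h at 37 C.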

[3] = molecular target: Retinoic acid receptor RXR-alpha (Homo sapiens) (UniProt P19793); assay: as above; conditions: HEK293T RXRa-UAS-bla, beta-lactamase ratio, antagonist mode
Sequence of Retinoic acid receptor RXR-alpha (Homo sapiens) (P19793 whole entry, looked up): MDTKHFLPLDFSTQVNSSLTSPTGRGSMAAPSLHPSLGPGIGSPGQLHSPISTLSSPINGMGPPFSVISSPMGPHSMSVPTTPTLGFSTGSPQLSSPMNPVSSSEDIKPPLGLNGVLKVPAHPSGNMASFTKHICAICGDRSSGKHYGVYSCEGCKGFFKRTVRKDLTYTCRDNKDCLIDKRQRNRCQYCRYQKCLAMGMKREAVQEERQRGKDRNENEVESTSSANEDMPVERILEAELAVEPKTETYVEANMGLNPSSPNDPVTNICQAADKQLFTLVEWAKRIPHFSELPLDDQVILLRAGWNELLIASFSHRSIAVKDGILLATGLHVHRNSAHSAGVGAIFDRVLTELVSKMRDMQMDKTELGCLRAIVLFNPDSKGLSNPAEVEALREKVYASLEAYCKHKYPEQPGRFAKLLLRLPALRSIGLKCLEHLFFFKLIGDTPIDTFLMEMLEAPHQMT
Outline: as §1

[4] = molecular target: Thyroid hormone receptor beta (Homo sapiens) (UniProt P10828); assay: qHTS assay for small molecule antagonists of thyroid hormone receptor beta signaling (AID 588547; active means well fitted inhibition curve with a large enough effect in the signal ratio, with a control signal flat, not every such curve was filed as active; the % refers to the signal ratio;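 further: cells stimulated with 0.4 nM T3 agonist during compound exposure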); conditions: TR-UAS-bla HEK293, beta-lactamase ratio, antagonist mode, 18 h
Outline: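 Inhibition of T3-driven (0.4nM final) beta-lactamase reporter activity was measured over 0.59 nM to 92 uM compound after 18 h at 37 C. The cells were GripTite HEK293 TR-UAS-bla in charcoal/dextran-stripped serum, with CCF4 ratio read-out and IC50 from Hill fits.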

[5] = molecular target: Voltage-gated inwardly rectifying potassium channel KCNH2 (Homo sapiens) (UniProt Q12809); assay: qHTS Assay for Small Molecule Inhibitors of the Human hERG Channel Activity (AID 588834; active means well fitted inhibition curve with a large enough effect;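 further: lower thallium flux fluorescence means stronger hERG block; nearly all actives have a fitted effect of over 50% in size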; further: potency means the concentration at half of the fitted maximal effect); conditions: U2OS BacMam hERG, FluxOR thallium flux fluorescence; series mostly up to 46.1 µM
Sequence of Voltage-gated inwardly rectifying potassium channel KCNH2 (Homo sapiens) (Q12809 whole entry, looked up): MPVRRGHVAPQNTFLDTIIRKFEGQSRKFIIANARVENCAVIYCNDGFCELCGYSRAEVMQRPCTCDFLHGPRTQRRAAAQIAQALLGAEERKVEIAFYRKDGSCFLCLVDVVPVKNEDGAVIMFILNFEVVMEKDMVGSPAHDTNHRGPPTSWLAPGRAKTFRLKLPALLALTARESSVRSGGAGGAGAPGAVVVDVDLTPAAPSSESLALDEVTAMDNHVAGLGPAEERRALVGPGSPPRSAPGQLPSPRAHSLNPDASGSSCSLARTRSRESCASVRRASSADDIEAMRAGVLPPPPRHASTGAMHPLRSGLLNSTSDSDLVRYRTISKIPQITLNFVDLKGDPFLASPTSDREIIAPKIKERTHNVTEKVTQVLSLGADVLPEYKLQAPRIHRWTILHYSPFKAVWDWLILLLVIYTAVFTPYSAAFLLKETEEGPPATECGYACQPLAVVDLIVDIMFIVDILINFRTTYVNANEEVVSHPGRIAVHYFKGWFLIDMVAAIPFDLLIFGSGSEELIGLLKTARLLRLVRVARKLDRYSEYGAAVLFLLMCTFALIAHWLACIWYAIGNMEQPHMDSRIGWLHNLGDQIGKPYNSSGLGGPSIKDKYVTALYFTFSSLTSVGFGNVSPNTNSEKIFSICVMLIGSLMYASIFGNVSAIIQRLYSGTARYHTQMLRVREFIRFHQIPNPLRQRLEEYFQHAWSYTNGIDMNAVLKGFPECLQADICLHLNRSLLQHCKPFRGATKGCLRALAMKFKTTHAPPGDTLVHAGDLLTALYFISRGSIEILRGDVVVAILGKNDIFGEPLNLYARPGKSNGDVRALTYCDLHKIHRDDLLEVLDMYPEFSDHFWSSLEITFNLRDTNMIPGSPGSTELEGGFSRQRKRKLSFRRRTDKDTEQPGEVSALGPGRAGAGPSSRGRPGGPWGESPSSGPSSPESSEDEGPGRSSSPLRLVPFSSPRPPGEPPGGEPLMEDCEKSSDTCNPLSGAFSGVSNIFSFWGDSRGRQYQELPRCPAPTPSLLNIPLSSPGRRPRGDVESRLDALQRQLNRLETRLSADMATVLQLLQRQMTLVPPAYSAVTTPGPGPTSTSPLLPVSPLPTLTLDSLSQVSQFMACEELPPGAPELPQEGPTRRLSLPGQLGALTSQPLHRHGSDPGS
Outline: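 hERG-BacMam U2OS, 2000 cells/well; 0.7X FluxOR loading 1 hr RT dark; cpd ~10 min 37 °C; stim buffer; FDSS fluorescence 2 min @ 1 s; AC50 Hill fit.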

[6] = molecular target: Vitamin D3 receptor (Homo sapiens) (UniProt P11473); assay: qHTS assay for small molecule agonists of vitamin D receptor signaling (AID 588543); conditions: HEK293T VDR-UAS-bla, beta-lactamase ratio, 16 h; series mostly up to 76.8 µM
Sequence of Vitamin D3 receptor (Homo sapiens) (P11473 whole entry, looked up): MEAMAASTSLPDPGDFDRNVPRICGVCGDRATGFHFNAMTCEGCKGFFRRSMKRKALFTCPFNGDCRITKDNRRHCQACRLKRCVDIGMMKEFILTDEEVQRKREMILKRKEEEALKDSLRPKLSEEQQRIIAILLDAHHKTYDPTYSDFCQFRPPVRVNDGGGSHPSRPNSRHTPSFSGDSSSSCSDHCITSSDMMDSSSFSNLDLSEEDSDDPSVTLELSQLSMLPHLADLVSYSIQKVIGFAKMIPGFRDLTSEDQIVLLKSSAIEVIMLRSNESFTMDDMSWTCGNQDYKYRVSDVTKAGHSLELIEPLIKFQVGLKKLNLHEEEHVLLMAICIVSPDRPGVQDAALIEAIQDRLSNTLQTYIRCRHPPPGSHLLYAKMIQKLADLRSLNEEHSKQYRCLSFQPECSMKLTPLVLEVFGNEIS
Outline: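 Reporter cells (HEK293T, VDR-UAS-bla) were seeded in medium with 2% charcoal-stripped serum and incubated 5 h, then compounds in concentration series were added for 16 h at 37 °C. Stimulation was scaled between DMSO basal and 50 nM 1α,25-dihydroxyvitamin D3.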

[7] = qHTS assay for small molecule agonists of retinoid X receptor alpha signaling (AID 588544); conditions: HEK293T RXRa-UAS-bla, beta-lactamase reporter, 18 h; 530 nm emission; further: potency means the concentration at half of the fitted maximal effect
[8] = molecular target: Retinoic acid receptor RXR-alpha (Homo sapiens) (UniProt P19793); assay: as above; conditions: HEK293T RXRa-UAS-bla, beta-lactamase reporter, 18 h; series mostly up to 76.7 µM
[9] = molecular target: Peroxisome proliferator-activated receptor gamma (Homo sapiens) (UniProt P37231); assay: qHTS assay for small molecule antagonists of peroxisome proliferator-activated receptor gamma signaling (AID 588537; active means well fitted inhibition curve with a large enough effect in the signal ratio, with a control signal flat, not every such curve was filed as active; the % refers to the signal ratio;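 further: reporter cells co-stimulated with 50 nM rosiglitazone agonist during compound treatment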); conditions: HEK293 PPARg-UAS-bla, beta-lactamase ratio, antagonist mode; series mostly up to 76.8 µM
Sequence of Peroxisome proliferator-activated receptor gamma (Homo sapiens) (P37231 whole entry, looked up): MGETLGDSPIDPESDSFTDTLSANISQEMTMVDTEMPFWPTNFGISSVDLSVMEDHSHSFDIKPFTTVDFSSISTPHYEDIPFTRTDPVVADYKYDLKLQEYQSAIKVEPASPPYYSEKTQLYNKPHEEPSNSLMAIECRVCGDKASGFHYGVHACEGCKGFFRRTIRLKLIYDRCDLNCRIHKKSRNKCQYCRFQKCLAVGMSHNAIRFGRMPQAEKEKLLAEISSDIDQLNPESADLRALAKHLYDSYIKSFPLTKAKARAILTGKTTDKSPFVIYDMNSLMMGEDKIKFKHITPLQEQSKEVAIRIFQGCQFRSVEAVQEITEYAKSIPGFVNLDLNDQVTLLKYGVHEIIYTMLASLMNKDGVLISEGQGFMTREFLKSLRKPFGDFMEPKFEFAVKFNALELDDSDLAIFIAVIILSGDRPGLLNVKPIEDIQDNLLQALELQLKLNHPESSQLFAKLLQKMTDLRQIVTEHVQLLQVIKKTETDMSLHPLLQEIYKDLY
Outline: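 Antagonist mode, beta-lactamase reporter in HEK293; charcoal/dextran FBS 1%; 3000 cells/well, 37 C 6-6.5 h; cpd titration + rosiglitazone 50 nM final, 16 h 37 C; CCF4, 2 h RT; 460/530 nm; Hill fit → IC50, efficacy.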

[10] = molecular target: Vitamin D3 receptor (Homo sapiens) (UniProt P11473); assay: qHTS assay for small molecule antagonists of vitamin D receptor signaling (AID 588541); conditions: HEK293T VDR-UAS-bla, beta-lactamase ratio, antagonist mode; series mostly up to 76.7 µM; further: potency means the concentration at half of the fitted maximal effect
Outline: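 Antagonist-mode beta-lactamase reporter assay: HEK293T VDR-UAS-bla cells were exposed to titrated compound alongside 1-alpha,25-dihydroxyvitamin D3 at 3 nM final for 16 h. Values were normalized to the 50 nM agonist control and DMSO basal, with IC50 and efficacy from Hill equation fits.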

Compound	outcome [1]	max response [2]	max response [3]	activity change % (negative = inhibition) [4]	Potency [5]	outcome [6]	max response [7]	Potency [8]	outcome [9]	Potency [10]
C[C@]12CCC(=O)C=C1CC[C@@H]1[C@@H]2CC[C@]2(C)C(=O)CC[C@@H]12	inactive	24.5%	1.25% (inactive)	12.5% (inactive)	inactive					
C[C@]12CCC(=O)C=C1CC[C@@H]1[C@@H]2CC[C@@]2(C)[C@H]1CC[C@]2(C)O	inactive	-11.8%	36.9% (inactive)		inactive	inactive	-11.4%	inactive		
COC(=O)C(c1ccccc1)C1CCCCN1 (configuration not stated)	inactive	-4.37%	-5.94% (inactive)	13% (inactive)	inactive	inactive			inactive	inactive
CCOC(=O)CC(SP(=S)(OC)OC)C(=O)OCC (configuration not stated)	inactive	12.5% and 3.13% and -23.2%	-24.3% (inactive) and -13.6% (inactive) and -13.7% (inactive)	-33.5% (inactive)	inactive	inactive	5.59%	inactive		inactive
Nc1nc(N)nc(NC2CC2)n1	inactive	-17.8%	6.27% (inactive)	-23% (inactive)	inactive		-19.4%	inactive		
O=C(Oc1ccccc1)c1ccccc1O							23.5%	inactive		
CC(=O)OCC1=C(C(=O)O)N2C(=O)[C@@H](N)[C@H]2SC1					inactive					
O=C1OC(c2ccc(O)c(S(=O)(=O)O)c2)(c2ccc(O)c(S(=O)(=O)O)c2)c2c(Br)c(Br)c(Br)c(Br)c21					inactive					
O=C(O)CCCc1ccc(N(CCCl)CCCl)cc1	inactive	6.94% and -4.83%	8.7% (inactive) and 8.13% (inactive)	16.9% (inactive) and 14.1% (inactive)	inactive	inactive	15.5% and 20.9%	inactive	inactive	inactive
CN1C[C@H](C(=O)N[C@]2(C)O[C@@]3(O)[C@@H]4CCCN4C(=O)[C@H](Cc4ccccc4)N3C2=O)C=C2c3cccc4[nH]cc(c34)C[C@H]21	inactive				12.6 µM (active)	inactive				
CC(=O)N1CCN(c2ccc(OC[C@H]3CO[C@](Cn4ccnc4)(c4ccc(Cl)cc4Cl)O3)cc2)CC1										44.7 µM (active)
NC1=NC(=O)C(c2ccccc2)O1 (configuration not stated)					inactive					
[N-]=[N+]=CC(=O)OC[C@H](N)C(=O)O	inactive	-15.7%	7.74% (inactive)	10.8% (inactive)		inactive	-12%	inactive		inactive
Nc1ccc([As](=O)(O)O)cc1	inactive	-13.3%	-8.6% (inactive)	0.893% (inactive)	inactive	inactive	-10%	inactive	inactive	inactive
CCC(C)(C)c1ccc(O)cc1	inactive	-6.99% and -5.65%	7.35% (inactive) and 8.15% (inactive)	9.09% (inactive)	inactive	inactive	-12.7% and -6.48%	inactive	inactive	inactive
O=C(CCCN1CCC2(CC1)C(=O)NCN2c1ccccc1)c1ccc(F)cc1					1.78 µM (active) and 1 µM (active)					
CC1(C)C(C=C(Cl)Cl)C1C(=O)OC(C#N)c1cccc(Oc2ccccc2)c1 (configuration not stated)	inactive	-14.1%	-18% (inactive)			inactive	0.437%	inactive	inactive	
CC(C)c1cccc(C(C)C)c1O	inactive	2.4%	16.4% (inactive)	-3.45% (inactive)	inactive	inactive	-14.1%	inactive		inactive
CCCC(C)(COC(N)=O)COC(N)=O	inactive	-3.53%	-3.87% (inactive)	14.4% (inactive)	inactive	inactive			inactive	inactive
COP(=S)(OC)Oc1ccc(SC)c(C)c1	inactive	-22.3% and -7.85%	-5.05% (inactive) and -30% (inactive)	-0.0791% (inactive)		inactive	-8.01% and -11.8%	inactive	inactive	inactive

Compound	outcome [1]	max response [2]	max response [3]	activity change % (negative = inhibition) [4]	Potency [5]	outcome [6]	max response [7]	Potency [8]	outcome [9]	Potency [10]
COP(=S)(OC)SCN1C(=O)c2ccccc2C1=O	inactive			-12.6% (inactive)	inactive					
COc1cc(OC)c(OC)cc1C=O		-5.72%	-9.79% (inactive)		inactive	inactive				inactive
Oc1ccc(Cl)cc1	inactive	-7.58%	-3.06% (inactive)	-0.268% (inactive)	inactive	inactive	-11.6%	inactive	inactive	inactive
C[C@]1(O)CC[C@H]2[C@@H]3CCC4=CC(=O)CC[C@]4(C)[C@@]3(F)[C@@H](O)C[C@@]21C	inactive	17.9%	-6.75% (inactive)	5.6% (inactive)	inactive		3.94%	inactive	inactive	
CC(C)=CC1C(C(=O)OCN2C(=O)C3=C(CCCC3)C2=O)C1(C)C (configuration not stated)					20 µM (active)					
COP(=S)(OC)Oc1cc(Cl)c(Cl)cc1Cl	inactive	1.09%	-5.5% (inactive)	19.2% (inactive)			-2.58%	inactive	inactive	
O=C1c2ccccc2C(=O)c2ccccc21	inactive	-16.5%	-15.9% (inactive)	-1.19% (inactive)	inactive	inactive	-19.1%	35.5 µM (active)	inactive	inactive
CC(C)NC(C)C	inactive	-16.3%	9.42% (inactive)		inactive	inactive	-5.82%	inactive		inactive
Clc1ccc(C(c2ccc(Cl)cc2)C(Cl)(Cl)Cl)cc1	inactive			-20.1% (inactive) and -18.4% (inactive)	31.6 µM (active)	inactive			inactive	inactive
CC(C)c1c(CN(C)C(C)Cc2ccccc2)n(C)n(-c2ccccc2)c1=O (configuration not stated)					inactive					
Oc1ccccc1							-13.8% and -5.05%	inactive		
CCOP(=S)(OCC)Oc1ccc2c(C)c(Cl)c(=O)oc2c1	inactive				inactive				inactive	
Nc1ccccc1	inactive	-11.1%	4.87% (inactive)	-1.42% (inactive)	inactive	inactive	9.36%	inactive	inactive	
Nc1ccccc1C(=O)O	inactive	-6.42%	6.99% (inactive)	18% (inactive)	inactive	inactive	-3.98%	inactive	inactive	inactive
NCCc1ccc(O)cc1	inactive	-9.48%	-2.52% (inactive)	-4.83% (inactive)	inactive		-3.57%	inactive		
CN1C(=O)CC(=O)N(c2ccccc2)c2cc(Cl)ccc21					inactive					
CCC1(CC)C(=O)C=CNC1=O					inactive					
O=P1(N(CCCl)CCCl)NCCCO1 (configuration not stated)	inactive	-4.41% and 6%	8.47% (inactive) and -0.0175% (inactive)	-0.786% (inactive)	inactive	inactive	8.36% and -10.5%	inactive	inactive	inactive
O=C1c2ccccc2C(=O)C1C(=O)C(c1ccccc1)c1ccccc1	inactive	-10.9%	13.2% (inactive)	3.48% (inactive)	inactive		-20.8%	inactive	inactive	
